This is a sample that favours compounds with a hit; in the whole collection about 1.9% have one here.
sEH inhibitor: soluble epoxide hydrolase inhibitors, primary screen, biochemical, human sEH | Bifunctional epoxide hydrolase 2 (Homo sapiens), P34913 | recombinant human sEH enzymatic activity assay | inhibition, % at 2 µM | hit rate 0.34% among 91,000 | AID 707, 2007; in the data active means inhibition above about 80%
Target sequence (P34913 whole entry, looked up): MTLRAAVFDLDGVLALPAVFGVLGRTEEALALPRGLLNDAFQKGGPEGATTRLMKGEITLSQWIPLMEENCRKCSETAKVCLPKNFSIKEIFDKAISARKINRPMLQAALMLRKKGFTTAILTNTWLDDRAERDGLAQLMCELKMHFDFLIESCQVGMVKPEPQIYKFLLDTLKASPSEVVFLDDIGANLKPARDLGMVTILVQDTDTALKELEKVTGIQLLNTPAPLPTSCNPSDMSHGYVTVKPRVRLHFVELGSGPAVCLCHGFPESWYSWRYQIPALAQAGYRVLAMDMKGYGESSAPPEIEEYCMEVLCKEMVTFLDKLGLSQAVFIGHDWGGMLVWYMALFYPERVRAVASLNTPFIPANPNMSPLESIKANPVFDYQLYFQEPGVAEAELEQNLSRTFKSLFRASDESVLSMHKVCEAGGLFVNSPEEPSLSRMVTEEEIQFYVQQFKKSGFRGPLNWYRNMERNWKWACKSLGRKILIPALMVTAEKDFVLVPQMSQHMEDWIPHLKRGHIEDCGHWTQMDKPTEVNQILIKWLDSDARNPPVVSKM
F-actin modifier: modifiers of F-actin cytoskeleton organization, primary screen, imaging, HUVEC, phalloidin staining, high-content imaging. HUVEC TNFa F-actin phalloidin imaging. inhibition, % at 2 µM. hit rate 0.18% among 91,000;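 active means inhibition above the batch mean plus 3 SD and confirmed as a hit by visual image inspection, cut at about 30% in these data, passing the limit was not always enough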
Measles CPE: compounds protecting cells from measles virus cytopathic effect, primary screen, measles RdRp inhibitor project, single point, MLSMR library, absorbance | AID 841, 2007 | protection (pct of control), % at 4 µM | Measles virus-infected cells, CPE protection | hit rate 1.5% among 140,000; in the data active means protection mostly above about 24%, no sharp cut-off; inactive means mostly below about 26%
sEH activator: soluble epoxide hydrolase activators, primary screen, biochemical, human sEH. Bifunctional epoxide hydrolase 2 (Homo sapiens), P34913. purified human sEH enzymatic activity, activator screen. activation, % at 2 µM. hit rate 0.04% among 91,000. AID 717, 2007; in the data active means activation above about 37%
Candida biofilm: clotrimazole potentiators killing Candida biofilms, primary screen, with clotrimazole, Alamar Blue. hit rate 0.14% among 85,000. inhibition, % at 6 µM. AID 834, 2007. C. albicans biofilm + clotrimazole;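 active means inhibition above 20%; inactive means inhibition below 20%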;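 further: preformed 24 hr biofilms exposed to compound for 48 hr; 0% = biofilm without compound and 100% = blank killed by clotrimazole plus chlorhexidine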
Starred values were filed as active, the others as inactive; . = no result shown.

SMILES	sEH inhibitor	F-actin modifier	Measles CPE	sEH activator	Candida biofilm
O=c1oc2ccccc2cc1NCc1ccccc1O	-4.7	-3.3	29.4	4.6	22.3*
CC(=O)c1ccc(OCCn2cnc3ccccc32)cc1	.	.	6.0	.	.
COC(=O)c1c(-c2ccccc2)csc1NC(=O)c1c(-c2ccccc2)noc1C	.	.	38.0*	.	.
CCOc1ccccc1NC(=O)c1cc(CC(C)C)oc1C	-0.4	-0.7	3.9	-1.7	4.4
CC(=O)c1ccc(N2CCN(C(=O)CCCn3c(=S)[nH]c4cc5c(cc4c3=O)OCO5)CC2)cc1	3.0	4.2	20.3	-4.2	5.2
CCOC(=O)c1c(C2CC2)csc1NC(=O)COC(=O)c1ccc[n+]([O-])c1	.	.	34.6	.	.
Cc1ccc(S(=O)(=O)N/N=c2\oc3ccccc3cc2C(=O)Nc2cccc(C)c2)cc1	.	.	24.8	.	.
O=C(COc1ccc([N+](=O)[O-])cc1)N(Cc1ccccc1)Cc1ccccc1	.	.	31.5*	.	.
CCOc1ccc(OCC)c(NC(=O)C2CCCN(S(=O)(=O)c3cnc[nH]3)C2)c1 (stereo unspecified)	.	3.2	5.5	.	4.6
Cc1cccc(C(=O)N/N=C/c2ccc3c(c2)OCO3)n1	6.2	25.0	3.2	-0.6	.
CNCc1ccccc1Sc1ccc(OC)c(OC)c1	4.2	11.3	40.1*	-3.5	.
CCNc1nc(NCC)n2c(SC(C)C(=O)c3ccc(C)cc3)nnc2n1 (stereo unspecified)	.	.	12.2	.	.
CCn1c(SCc2ccccc2)nnc1-c1cccs1	-3.6	-4.8	3.7	2.6	6.6
CCc1ccc(NC(=S)N(CCCN2CCN(C)CC2)Cc2cccs2)cc1	.	.	52.8*	.	.
O=C(COC(=O)c1ccc2[nH]c3c(c2c1)CCCC3)Nc1ccccc1	.	.	8.8	.	.
CC(C)CCN1CC(C(=O)NCCC2=CCCCC2)CC1=O (stereo unspecified)	29.7	67.9*	1.3	-29.2	7.7
Cc1cccc(C)c1NC(=O)C/C(N)=N/O	-7.7	8.4	19.8	7.8	.
CCOC(=O)c1c(-c2ccc(F)cc2)csc1NC(=O)c1c(-c2ccccc2)noc1C	.	.	67.0*	.	.
CC1(C)CC(=O)C2=C(C1)N=c1s/c(=C/c3ccc(F)c(F)c3)c(=O)n1C2c1ccc(F)cc1 (stereo unspecified)	-33.4	-3.5	19.1	37.1*	.
Nc1[nH]c(N=NC(=O)c2ccc(Cl)cc2)c2ccccc12	.	.	44.9*	.	.
N#Cc1c(NC(=O)CSc2ccccn2)oc(-c2ccccc2)c1-c1ccccc1	7.2	.	32.8*	-7.6	6.8
CC(=O)NCCOc1ccc2oc3ccccc3c2c1	0.2	-4.5	47.1*	0.0	6.2
CC1=NN(c2ccccc2)C(=O)/C1=C\C=C1\N(C)c2ccccc2C1(C)C	.	.	58.7*	.	.
Cc1ccc(CC2S/C(=C(/C#N)C(=O)NCc3ccco3)N(c3ccccc3)C2=O)cc1 (stereo unspecified)	7.0	63.4*	1.5	-8.3	2.7
CCOC(=O)C1=C(CSc2n[nH]c(N)n2)NC(=O)NC1C (stereo unspecified)	4.6	-28.6	7.2	-5.2	4.6
SMILES	sEH inhibitor	F-actin modifier	Measles CPE	sEH activator	Candida biofilm
CC(C)CSc1nc2c(=O)[nH][nH]c(=O)c2n1Cc1ccccc1	-0.6	5.5	4.8	0.6	3.6
CCNc1nc(NCC)n2c(SC(C(=O)Nc3cc(C)ccc3C)c3ccccc3)nnc2n1 (stereo unspecified)	.	.	80.2*	.	.
CC(=O)Oc1ccc2oc(C)c(C(=O)N3CCOCC3)c2c1	-10.3	9.1	39.3*	11.8	5.4
COc1ccc(C(=O)N2CCc3ccccc32)cc1	2.7	-8.0	27.7*	-3.6	8.8
O=C(O)CCCCCNC(=O)c1ccccc1	0.4	.	14.3	-3.3	6.2
Cc1nn(CCC(N)=S)c2nc(-c3cccs3)cc(C(F)(F)F)c12	.	.	26.0	.	.
CCOc1ccc(C(C)=O)cc1Cn1nc(C(=O)O)c2ccccc2c1=O	-5.1	-12.2	50.4*	4.5	-1.2
Cc1nc(-c2cccnc2)sc1C(=O)Nc1cccc(C(F)(F)F)c1	-2.5	52.3*	4.4	4.6	.
CC(NS(=O)(=O)c1ccc(CCC(=O)NCc2ccco2)cc1)c1ccccc1 (stereo unspecified)	.	.	20.5	.	.
O=C(NC1CCCCCC1)C1CCCN(S(=O)(=O)c2cnc[nH]2)C1 (stereo unspecified)	.	7.1	2.6	.	17.3
CC1Cc2ccccc2N1C(=O)CSc1nnc(Cn2nnc3ccccc32)n1C (stereo unspecified)	-1.1	-38.2	36.5*	1.7	-6.4
O=C1COc2ccc(C(=O)c3ccccc3C(=O)NCc3ccccc3)cc2N1	6.1	-0.8	22.0*	-5.9	-3.8
Cc1ccc(C(=O)Cn2nnc(-c3ccccc3-n3cnnn3)n2)cc1	.	22.2	21.8	.	.
CCOC(=O)N1CCC(n2c(SCC(=O)c3ccccc3)nc3ccsc3c2=O)CC1	-3.3	1.6	3.2	4.0	.
COc1cccc(C2C3=C(CCCC3=O)Nc3nc4ccccc4n32)c1OC (stereo unspecified)	.	.	.	.	5.9
Cc1cccc(NC(=O)CSc2nnc(CSc3nc(C)cc(C)n3)n2Cc2ccco2)c1	-0.4	4.7	8.7	1.6	12.4
C[C@H](NC(=O)c1ccccc1Cl)C(=O)OC(C(=O)Nc1cc(C(F)(F)F)ccc1Cl)c1ccccc1 (stereo partly specified)	3.6	-18.9	58.0*	-0.7	.
CCOC(=O)c1c(N)sc(-c2ccccc2)c1C	-1.0	-1.2	1.6	0.7	-0.2
O=C(Nc1ccc(Cl)cc1)Nc1ccccc1C(=O)NCc1ccco1	-10.8	0.0	37.6*	11.1	9.3
O=C(Nc1cccc(F)c1)C1CCN(C(=O)c2ccccc2Cl)CC1	18.7	3.2	18.5	-18.4	12.9
COc1cccc(-c2nnc(SCC(N)=O)n2-c2ccc(Cl)cc2)c1	17.1	-22.9	56.7*	-15.4	5.1
CC(C)Oc1ccc(C(CC(=O)NCc2ccco2)c2ccccc2)cc1 (stereo unspecified)	9.4	-13.8	24.1*	-9.4	4.5
O=C(Nc1ccccc1C(=O)NCc1ccco1)c1ccccc1	-8.3	21.5	13.2	9.6	2.1
COc1ccc(NC(=O)c2ccc(Br)o2)c([N+](=O)[O-])c1	-0.1	17.0	12.7	3.2	.
O=S(=O)(NCCCc1ccccc1)c1ccccc1	-4.0	7.5	34.6*	2.2	.
SMILES	sEH inhibitor	F-actin modifier	Measles CPE	sEH activator	Candida biofilm
COc1ccc(CCNC(=O)C2CCN(S(=O)(=O)c3cccc4nsnc34)CC2)cc1OC	8.4	-26.6	5.2	-10.5	-0.9
CCOc1nc(C#N)nc(N2CCCCC2)n1	.	.	36.4*	.	7.8
O=C(Nc1cccnc1)c1ccc(Cl)c(S(=O)(=O)N2CCCCCC2)c1	7.0	12.5	4.0	-6.6	8.4
Cc1ccccc1OCC(=O)N/N=C/c1ccco1	-4.1	-12.3	44.5*	7.9	-2.8
O=C(Nc1cccnc1)c1coc(=O)c2ccccc12	.	54.8*	0.8	.	10.3
O=C(CN1C(=O)COc2ccccc21)NCCCN1CCc2ccccc2C1	-1.9	-5.6	27.4*	-2.4	8.1
COC(=O)C1=C(O)CSC1=Nc1ccc(C)cc1	.	.	26.0*	.	.
